The supplement of paper PMC6522484
± gives the standard deviation of the averaged measurements.

Experiments:
DLD1 [1] = assay: cell viability (CellTiter-Glo) relative to plate median (fraction of plate median); higher = more viable cells; conditions: 5 µM; treatment time 24 h; reporter: 7TFP
Method in brief: (§1)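 On parallel plates, a Tecan F500 reader recorded either firefly luciferase or CellTiterGlo luminescence. The plates held colorectal cancer cells stably transduced with lentiviral TCF/Wnt firefly luciferase reporters (7TFP or TCF4/Wnt), seeded in 384-well format and treated 24 h later with library compounds at a final 5 µM for 24 h. Per-well signals were normalised to the plate median (webcellHTS2, additive, no log transformation), and two independent replicates were averaged.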

HCT116 = assay: as above; conditions: 5 µM; treatment time 24 h; reporter: TCF4/Wnt
Method in brief: as §1

SW480 [2] = assay: as above; conditions: 5 µM; treatment time 24 h; reporter: 7TFP
Method in brief: as §1

DLD1 [3] = assay: TCF/Wnt firefly luciferase reporter signal relative to plate median (fraction of plate median); higher = higher Wnt reporter signal; conditions: 5 µM; treatment time 24 h; reporter: 7TFP
Method in brief: as §1

SW480 [4] = assay: as above; conditions: 5 µM; treatment time 24 h; reporter: 7TFP
Method in brief: as §1

Compound | cell viability (DLD1 [1]) | cell viability (HCT116) | cell viability (SW480 [2]) | TCF/Wnt firefly luciferase reporter signal (DLD1 [3]) | TCF/Wnt firefly luciferase reporter signal (SW480 [4])
COc1cccc(C2(O)CCCCC2CN(C)C)c1 (stereo not given) | 0.997 ± 0.019 | 1.03 ± 0.047 | 1 ± 0.036 | 1.09 ± 0.057 | 1.09 ± 0.021
COc1ccc(/C=C/c2cc(O)cc(O)c2)cc1 | 1.05 ± 0.057 | 1.01 ± 0.021 | 0.982 ± 0.018 | 1.25 ± 0.33 | 1.21 ± 0.099
C/C=C/[C@H]1O[C@@](O)([C@@H](C)[C@H](O)[C@H](C)[C@H]2OC(=O)/C(OC)=C/C(C)=C/[C@@H](C)[C@@H](O)[C@@H](C)[C@@H](O)[C@H](C)C/C(C)=C/C=C/[C@@H]2OC)C[C@@H](O[C@H]2C[C@@H](O)[C@H](OC(N)=O)[C@@H](C)O2)[C@@H]1C [Concanamycin B] | 0.935 ± 0.0085 | 0.941 ± 0.011 | 1.05 ± 0.014 | 0.9065 ± 0.0064 | 1.05 ± 0.042
NCC(O)c1ccc(O)cc1 (stereo not given) | 0.972 ± 0.097 | 0.923 ± 0.015 | 0.972 ± 0.011 | 0.954 ± 0.21 | 0.943 ± 0.043
CC[N+]1(C)CCCC(OC(=O)C(O)(c2ccccc2)c2ccccc2)C1 (stereo not given) | 0.945 ± 0.0014 | 0.949 ± 0.087 | 0.933 ± 0.091 | 0.857 ± 0.0071 | 0.958 ± 0.06
CC(=O)O[C@H]1C[C@@H]2CC[C@@H]3[C@H](CC[C@@]4(C)[C@H]3C[C@H]([N+]3(C)CCCCC3)[C@@H]4OC(C)=O)[C@@]2(C)C[C@@H]1[N+]1(C)CCCCC1 | 0.9865 ± 0.0064 | 1.03 ± 0.062 | 0.963 ± 0.011 | 1.01 ± 0.093 | 0.9685 ± 0.0078
CC1=CC(=O)c2c(O)cccc2C1=O | 0.0607 ± 0.019 | 0.229 ± 0.24 | 0.404 ± 0.51 | 0.0412 ± 0.032 | 0.157 ± 0.19
CN1CCc2cc3c(cc2C1O)OCO3 (stereo not given) | 1.01 ± 0.026 | 1.03 ± 0.047 | 0.995 ± 0.021 | 0.956 ± 0.037 | 0.942 ± 0.064
CC1(C)C2CC(=O)[C@]3(C)C(CC[C@@]4(C)[C@H](c5ccoc5)OC(=O)C5OC543)[C@@]2(C)[C@@H](O)C[C@H]1O (stereo not given in full) | 0.996 ± 0.048 | 1.04 ± 0.057 | 0.995 ± 0.05 | 1.01 ± 0.098 | 1.02 ± 0.054
CC1C[C@H]2CC(=O)[C@H]3CCCN4CCC[C@H]2[C@]34C1.[O-][Cl+3]([O-])([O-])O (stereo not given in full) | 0.97 ± 0.011 | 1.01 ± 0.031 | 0.933 ± 0.0042 | 1.1 ± 0.099 | 1.1 ± 0.16
C=CCc1ccc2c(c1)OCO2 | 0.985 ± 0.021 | 0.898 ± 0.13 | 1.06 ± 0.078 | 0.914 ± 0.16 | 0.952 ± 0.11
NC(=O)c1cc([N+](=O)[O-])cc([N+](=O)[O-])c1 | 1.01 ± 0.015 | 1.01 ± 0.093 | 0.98 ± 0.016 | 1.06 ± 0.05 | 0.923 ± 0.14
NC(=O)C[S+]([O-])C(c1ccccc1)c1ccccc1 (stereo not given) | 0.952 ± 0.12 | 1.1 ± 0.05 | 1.02 ± 0.014 | 1.08 ± 0.064 | 1.02 ± 0.014
CCCCC[C@H](O)c1c(O)cc2c(c1O)C(=O)c1c(O)cc(O)cc1C2=O [Averantin] | 1.02 ± 0.035 | 1.075 ± 0.0071 | 0.9935 ± 0.00071 | 1 ± 0.11 | 0.939 ± 0.14
